Assay results taken from PubChem BioAssay.

How the values were obtained:
[1] = test system: Botulinum neurotoxin type F light chain protease (Clostridium botulinum); assay: Botulinum neurotoxin type F light chain protease inhibition, multiplex microsphere flow cytometry, validation set (AID 588459); conditions: multiplex microsphere protease substrate cleavage assay, at 10 µM, hits give high values
[2] = target: Botulinum neurotoxin type A (Clostridium botulinum) (UniProt P0DPI0); assay: BoNT/A light chain protease inhibitors, biochemical, multiplex microsphere flow cytometry, validation set (AID 588460); conditions: at 10 µM, hits give high values
[3] = target: Lethal factor (Bacillus anthracis) (UniProt P15917); assay: Lethal factor protease inhibitors, Bacillus anthracis, multiplex microsphere cleavage assay, validation set (AID 588461); conditions: flow cytometry, at 10 µM, hits give high values

Measured: inhibition

Sequence of Botulinum neurotoxin type A (Clostridium botulinum) (P0DPI0 whole entry, looked up): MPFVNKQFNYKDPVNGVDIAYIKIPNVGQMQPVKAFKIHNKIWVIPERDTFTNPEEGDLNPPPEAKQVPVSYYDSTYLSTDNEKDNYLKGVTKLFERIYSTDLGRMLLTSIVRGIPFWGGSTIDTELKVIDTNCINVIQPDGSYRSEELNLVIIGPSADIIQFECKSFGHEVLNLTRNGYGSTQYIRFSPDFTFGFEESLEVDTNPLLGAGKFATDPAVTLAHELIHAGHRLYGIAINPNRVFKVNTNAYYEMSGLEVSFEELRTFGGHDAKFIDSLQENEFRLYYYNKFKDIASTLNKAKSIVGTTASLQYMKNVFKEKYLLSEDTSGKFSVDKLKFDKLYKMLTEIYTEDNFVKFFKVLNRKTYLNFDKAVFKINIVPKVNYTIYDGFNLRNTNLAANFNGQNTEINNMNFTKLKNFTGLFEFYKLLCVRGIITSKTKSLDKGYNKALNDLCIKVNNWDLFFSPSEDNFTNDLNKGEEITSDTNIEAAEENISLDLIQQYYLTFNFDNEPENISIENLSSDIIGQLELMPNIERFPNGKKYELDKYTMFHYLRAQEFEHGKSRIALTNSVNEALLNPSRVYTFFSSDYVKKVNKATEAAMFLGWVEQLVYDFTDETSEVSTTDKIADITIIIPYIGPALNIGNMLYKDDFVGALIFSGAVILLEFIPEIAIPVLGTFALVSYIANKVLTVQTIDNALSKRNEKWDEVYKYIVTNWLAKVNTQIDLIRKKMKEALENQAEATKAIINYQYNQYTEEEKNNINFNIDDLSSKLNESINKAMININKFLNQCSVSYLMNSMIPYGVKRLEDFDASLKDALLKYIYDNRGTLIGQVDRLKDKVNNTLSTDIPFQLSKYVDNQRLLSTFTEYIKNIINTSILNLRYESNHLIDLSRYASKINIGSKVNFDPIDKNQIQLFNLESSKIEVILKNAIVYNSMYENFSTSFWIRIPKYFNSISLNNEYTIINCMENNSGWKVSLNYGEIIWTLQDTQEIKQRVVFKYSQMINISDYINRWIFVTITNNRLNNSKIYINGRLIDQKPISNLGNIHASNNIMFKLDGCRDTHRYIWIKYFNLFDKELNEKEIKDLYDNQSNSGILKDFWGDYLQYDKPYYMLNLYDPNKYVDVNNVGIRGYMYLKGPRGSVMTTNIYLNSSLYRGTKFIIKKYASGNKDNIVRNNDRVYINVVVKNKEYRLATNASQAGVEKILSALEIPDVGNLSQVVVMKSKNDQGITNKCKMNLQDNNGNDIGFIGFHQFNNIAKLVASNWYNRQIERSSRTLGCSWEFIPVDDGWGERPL
Sequence of Lethal factor (Bacillus anthracis) (P15917 whole entry, looked up): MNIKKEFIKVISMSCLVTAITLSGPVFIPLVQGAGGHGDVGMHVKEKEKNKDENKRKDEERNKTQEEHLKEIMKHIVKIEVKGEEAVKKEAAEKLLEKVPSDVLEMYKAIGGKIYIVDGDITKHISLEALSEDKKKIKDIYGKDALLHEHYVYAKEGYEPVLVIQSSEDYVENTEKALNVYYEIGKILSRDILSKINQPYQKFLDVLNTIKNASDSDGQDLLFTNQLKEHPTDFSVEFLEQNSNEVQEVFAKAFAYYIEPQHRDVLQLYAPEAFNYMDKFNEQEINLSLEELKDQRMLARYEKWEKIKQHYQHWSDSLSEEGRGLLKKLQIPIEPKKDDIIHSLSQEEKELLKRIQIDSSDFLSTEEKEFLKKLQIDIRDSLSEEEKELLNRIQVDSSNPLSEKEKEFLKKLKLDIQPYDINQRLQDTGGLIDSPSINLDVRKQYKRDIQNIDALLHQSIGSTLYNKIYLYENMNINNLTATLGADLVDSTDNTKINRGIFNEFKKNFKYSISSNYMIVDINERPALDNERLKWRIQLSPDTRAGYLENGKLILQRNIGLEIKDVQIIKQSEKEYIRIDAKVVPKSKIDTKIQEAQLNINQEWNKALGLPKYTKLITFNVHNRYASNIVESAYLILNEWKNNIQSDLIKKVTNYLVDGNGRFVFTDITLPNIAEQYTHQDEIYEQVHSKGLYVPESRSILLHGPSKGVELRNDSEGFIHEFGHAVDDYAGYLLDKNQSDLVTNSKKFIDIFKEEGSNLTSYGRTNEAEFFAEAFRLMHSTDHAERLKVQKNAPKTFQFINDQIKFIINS

S=C(NCCOCCOCCNC(=S)Nc1ccccc1)Nc1ccccc1
inactive: [1] 1.9% | [2] 2% | [3] -3.8%

CCN1CCN(C(=O)N[C@@H](C(=O)N[C@@H]2C(=O)N3[C@@H]2SC(C)(C)[C@@H]3C(=O)O)c2ccccc2)C(=O)C1=O
inactive: [1] -1.5% | [2] 0.3% | [3] 1.4%

O=C(c1ccc(O)cc1)c1ccc(O)cc1O
inactive: [1] -0.9% | [2] 1.3% | [3] -0.6%

OC(CCCN1CCCCC1)(c1ccccc1)c1ccccc1
inactive: [1] 3.3% | [2] 0% | [3] 7.6%

O=C(NCc1ccc(N2CCCC2=O)cc1)c1cccc(Cl)c1
inactive: [1] -4.5% | [2] -2.2% | [3] 1%

C[C@]12C[C@H](O)[C@H]3[C@@H](CCC4=CC(=O)CC[C@@]43C)[C@@H]1CC[C@@H]2C(=O)CO
inactive: [1] 0.1% | [2] -0.6% | [3] -9.2%

Cc1ccc(-c2nn(-c3cccc(F)c3)cc2CN2CCN(c3ccccn3)CC2)o1
inactive: [1] -0.1% | [2] -0.9% | [3] -6.4%

COc1cc(COc2ccc3c(C)c(Cc4ccccc4)c(=O)oc3c2)cc(OC)c1OC
inactive: [1] 3.5% | [2] 0.9% | [3] -2.3%

COCCn1c(/C=C/c2ccccc2)nc2ccccc21
inactive: [1] -1.2% | [2] 0% | [3] -3.4%

COc1ccc(C(=O)NCC2OCCc3ccccc32)cc1 (configuration not stated)
inactive: [1] -0.4% | [2] -0.3% | [3] -8.6%

O=C(/C=C/c1ccccc1)NCC1(c2ccccc2)CCOCC1
inactive: [1] -1.5% | [2] 0.4% | [3] 3%

CCOC(=O)C1C(=O)CC(C)(O)C(C(=O)OCC)C1/C=C/c1ccccc1 (configuration not stated)
inactive: [1] 1.1% | [2] 1% | [3] -1.4%

O=C(O)C1CCN(C(=O)COc2ccc3c4c(c(=O)oc3c2)CCC4)CC1
inactive: [1] 3% | [2] -1.1% | [3] 2.5%

O=C(OCC1CCCN2CCCCC12)c1ccc2c(c1)OCO2 (configuration not stated)
inactive: [1] -1.9% | [2] -1.6% | [3] -6.7%

CC(=O)Oc1ccc(C(=O)O)cc1OC(C)=O
inactive: [1] -0.7% | [2] 0.4% | [3] 2.4%

COc1ccc2nc(C)cc(Nc3ccccc3O)c2c1
inactive: [1] 1% | [2] 1% | [3] -1.4%

CS(=O)(=O)NCc1ccc(C(=O)NCc2ccccc2)cc1
inactive: [1] 2.9% | [2] 0.5% | [3] -4.2%

COc1ccc(C(=O)COc2ccc(F)cc2)c(O)c1
inactive: [1] 1% | [2] -1.3% | [3] -9.8%

CC(NCCC(c1ccccc1)c1ccccc1)c1ccccc1 (configuration not stated)
inactive: [1] -5.9% | [2] -1.1% | [3] 3.4%

CC(=O)OC(C)C[N+](C)(C)C (configuration not stated)
inactive: [1] 0.7% | [2] 0.6% | [3] -5.8%

Cc1ccc(S(=O)(=O)Oc2ccccc2/C=N/N=C(N)N)cc1
inactive: [1] 0.8% | [2] 1.3% | [3] -7.6%

O=C1C2CC=C(Cl)CC2C(=O)N1CCc1c[nH]c2ccccc12 (configuration not stated)
inactive: [1] 0.7% | [2] 0.1% | [3] 0.1%

COc1ccc(-n2cc(CNCc3cccnc3)c(-c3cccc(F)c3)n2)cc1
inactive: [1] -3.6% | [2] -0.7% | [3] -8.2%

NC(N)=NC(=O)Cc1c(Cl)cccc1Cl
inactive: [1] -3.3% | [2] -1.8% | [3] -3.1%

COc1ccc(C2NC(C(=O)O)Cc3c2[nH]c2ccccc32)cc1CN1CCN(c2ccc(F)cc2)CC1 (configuration not stated)
inactive: [1] 8.8% | [2] 0.4% | [3] 2.2%

CC12COC3(C(=O)Nc4ccc(F)cc4)CC1CCC32C (configuration not stated)
inactive: [1] 3.3% | [2] 1% | [3] -1.8%

CCC(=O)O[C@]1(C(=O)CCl)[C@@H](C)C[C@H]2[C@@H]3CCC4=CC(=O)C=C[C@]4(C)[C@@]3(F)[C@@H](O)C[C@@]21C
inactive: [1] -0.5% | [2] -1.2% | [3] -3.4%

CC1(C)CC(=O)c2c(nc3ccccc3c2N)C1
inactive: [1] 1% | [2] -0.5% | [3] 7.9%

COc1ccc2nc(S(=O)Cc3ncc(C)c(OC)c3C)[nH]c2c1 (configuration not stated)
inactive: [1] 4.3% | [2] 1.7% | [3] 5%
